# MARV entry inh: qHTS for inhibitors of binding or entry into cells for Marburg Virus; Potency, µM (titrated, usually from 37.8 µM), inactives show at the highest dose activity change, negative = inhibition, actives largely listed as inhibitors; Marburg virus pseudotyped entry inhibition, cell reporter; hit rate 1.8% among 300,000; calls by dose curve; tested in HEK293 cells
# LASV entry inh: qHTS for Inhibitors of binding or entry into cells for Lassa Virus; Lassa virus pseudotype entry inhibition, cell reporter; hit rate 1.2% among 300,000; Potency, µM (top dose mostly 37.9 µM), inactives show at the highest dose activity change, negative = inhibition, usual class: inhibitors; calls by dose curve; tested in HEK293 cells; also: nearly all actives have a fitted effect of over 50% in size
# Vaccinia mCherry: qHTS for Stage-Specific Inhibitors of Vaccinia Orthopoxvirus: mCherry Reporter Primary qHTS; Vaccinia virus mCherry reporter infection, fluorescence; Potency, µM (top dose mostly 36.5 µM), without a hit: at the highest dose activity change, negative = inhibition, actives largely listed as inhibitors; hit rate 0.63% among 310,000; calls by dose curve; tested in A549 cells; also: nearly all actives have a fitted effect of over 35% in size
# FMDV inh: High Throughput Screening for Foot and Mouth Disease Virus Antivirals | hit rate 1.2% among 410,000 | AID 1159524, 2015 | FMDV antiviral cell-based qHTS | Potency, µM (highest dose often 57.9 µM), inactives show top-dose activity change, negative = inhibition, most hits filed as inhibitors; calls by dose curve; tested in HEK293T cells; also: read-out not given here; nearly all actives have a fitted effect of over 45% in size
# Vaccinia Venus: qHTS for Stage-Specific Inhibitors of Vaccinia Orthopoxvirus: Venus Reporter Primary qHTS | hit rate 0.46% among 330,000 | Vaccinia virus Venus reporter expression, fluorescence | Potency, µM (highest dose often 36.5 µM), without a hit: at the top dose activity change, negative = inhibition, actives largely listed as inhibitors; calls by dose curve; tested in A549 cells; also: nearly all actives have a fitted effect of over 30% in size
# * hit, by the source's call; i = inactive; u = inconclusive; x = no result given; [ ] = remark or other dose. Compounds with a hit are over-represented: about 3.2% of the library has one in this group of screens. % is scaled to controls: 0 for no effect and ±100 for the full control effect; potency is read from the fitted curve at half-maximal effect.
SMILES,MARV entry inh,LASV entry inh,Vaccinia mCherry,FMDV inh,Vaccinia Venus
CC(=O)c1ccc(-c2ccc(C(=O)N(C)Cc3nc4ccccc4c(=O)[nH]3)o2)cc1,x,x,x,22µM*,x
CC(=O)c1ccc(NC(=O)c2ccccc2-c2ccccc2C(=O)O)cc1,1%[46.1 µM],-14%[46.1 µM],i,-14%,-11%
CC(C)(C)c1csc(NC(=O)c2cccnc2)n1,x,x,x,-4%,x
O=C(C#Cc1ccccc1)c1cccc([N+](=O)[O-])c1,13µM*,u,i,25µM*,-16%
CCOc1ccc(CCNC(=O)CN2N=C(c3ccccc3)CCC2=O)cc1OCC,x,0%[46.1 µM],-6%,-11%,-7%
O=C(NC(Nc1nc2ccc([N+](=O)[O-])cc2s1)(C(F)(F)F)C(F)(F)F)c1cccnc1,u,u,x,2.8µM*,x
CN(c1ccc(F)cc1)S(=O)(=O)N1CCCC(C(=O)NCCc2ccccc2)C1 (configuration not stated),x,-29%[46.1 µM],-8%,-14%,-9%
C[C@@H](OC(=O)N1CCCCC1)[C@H]1O[C@]2(C)CCCC[C@H]1O2,x,x,-2%,-4%,-6%
CCc1nc2cc(C(=O)N(C)C3CCOC3)cc(NC(=O)c3ccccc3OC)c2n1C (configuration not stated),x,x,-19%,2%,-16%
CCN(CC)c1cc(C)c2cc(NC(=O)c3cccc(OC)c3)ccc2n1,u,u,-17%,0%,-17%
CC(=O)Nc1ccccc1-c1nc(CNC(=O)c2cccc(-n3cccn3)c2)c(C)o1,x,x,-10%,u,-5%
Cc1ccc(CNCCCn2cnc3c(OCc4ccccc4)ncnc32)o1,x,x,-3%,-4%,-20%
COc1ccc(NC(=O)c2ccc(S(=O)(=O)N(C)c3ccccc3)cc2)cc1S(=O)(=O)N1CCOCC1,x,x,u,16µM*,u
Cn1cc(C(=O)C(=O)NC2CCCCC2)c2ccccc21,x,x,x,79%,x
CC1CCC/C=C/C(=O)c2c(O)cc(O)cc2CC(=O)O1 (configuration not stated),x,x,7.1µM*,32µM*,u
COc1ccc(-c2c(C)nn3c(N4CCC(C(=O)NCCN(C)C)CC4)cc(C)nc23)cc1OC,21µM*,1%,x,20%,x
CN(Cc1ccccc1)C(=O)Nc1c(Cl)cccc1Cl,x,x,5%,2%,3%
O=[N+]([O-])c1cccc(-c2csc(N/N=C/c3cccc(O)c3)n2)c1,u,7.9µM*,u,u,u
CC(C)n1c(NCCc2ccccc2)nc2c1c(=O)n(C)c(=O)n2C,u,u,-17%,16µM*,-29%
O=C(COC(=O)[C@@H]1CCCN1C(=O)c1cccs1)Nc1cccc(Cl)c1,x,x,x,-14%,x
CC(Sc1ccc(S(=O)(=O)N2CCOCC2)cn1)C(=O)Nc1ccc(Cl)cc1Cl (configuration not stated),x,x,x,-25%,x
Cc1cc(C(=O)NNC(=O)c2c(-c3c(Cl)cccc3Cl)noc2C)no1,27%,7%,-16%,-8%,-5%
COc1cc(=O)n2c(c1C(=O)N(C)Cc1nonc1C)CCN(Cc1cccc(Cl)c1)CC2,x,x,-9%,-10%,0%
C(=N\NC1=Nc2cccc3cccc1c23)/c1ccccn1,x,x,u,9%,u
O=C(Nc1ccc(OC(F)(F)F)cc1)Nc1cccc([N+](=O)[O-])c1,u,u,10µM*,-4%,10µM*
SMILES,MARV entry inh,LASV entry inh,Vaccinia mCherry,FMDV inh,Vaccinia Venus
CN(CCO)C[C@H](O)Cn1cnc2c1c(=O)n(C)c(=O)n2C (tested in a mixture with another compound),-17%,x,x,x,x
Cc1ccc2nc(/N=C(\N)NC(=O)NC3CCCCC3)nc(C)c2c1,5.6µM*,u,u,u,u
Cc1ccc(-c2n[nH]c(=S)n2/N=C/C=C/c2ccccc2[N+](=O)[O-])cc1,7%,13µM*,-20%,-8%,-7%
N#Cc1ccccc1C[C@H](N)C(=O)NC[C@H]1O[C@@H](n2cnc3c(N)ncnc32)[C@H](O)[C@@H]1O,x,x,22%,-22%,1%
Cc1ccccc1S(=O)(=O)Cc1ccc(C(=O)N2CCN(c3cccc(C)c3C)CC2)o1,u,3.5µM*,-28%,25µM*,u
O=C(c1ccc2c(=O)n(CCc3ccccc3)c(=O)[nH]c2c1)N1CCN(c2ccc(F)cc2)CC1,u,u,u,11µM*,0%
COc1ccc2nc(C)cc(N/N=C/c3cccc(OC)c3O)c2c1,u,u,1µM*,7%,u
O=C1CCCCN1CCC(=O)N1CCOc2ccc(C(O)C3CCCCC3)cc2C1 (configuration not stated),x,x,-11%,-13%,-8%
Cc1cc(-c2ccc(S(=O)(=O)N(C)Cc3ccccc3)cc2)on1,x,x,x,-17%,x
C/C(=N\NC(=O)c1cccc2ccccc12)c1ccccn1,u,7.9µM*,u,-6%,-10%
COc1ccc(CNC(=O)CCc2c(C)nc3cc(-c4ccc(OC)cc4OC)nn3c2C)cc1,-8%[46.1 µM],6%[46.1 µM],-11%,2%,-10%
COc1ccc(C(=O)c2c(C)oc3ccc(O)c(CN4CCOCC4)c23)cc1,21µM*,u,x,17%,x
N=C1/C(=C\c2coc3ccccc3c2=O)C(=O)N=C2SC(c3ccncc3)=NN12,-3%[46.1 µM],14%,-9%,16µM*,14%
Cc1cccc(NC(c2ccccc2F)c2ccc3ccc(C)nc3c2O)n1 (configuration not stated),x,15%[46.1 µM],u,-18%,-25%
COc1ccc(S(=O)(=O)/N=C2\C=C(Nc3ccc(O)cc3)C(=O)c3ccccc32)cc1,u,u,5µM*,7.9µM*,3.5µM*
COc1cc(C(=O)/C=C/c2cccnc2)c([N+](=O)[O-])cc1OC,x,x,13µM*,14µM*,11µM*
CC1CCN(S(=O)(=O)c2ccc3c(c2)C(=NO)c2cc(S(=O)(=O)N4CCC(C)CC4)ccc2-3)CC1,u,2.5µM*,2.8µM*,u,u
CC(C)CC(N)c1csc(NC(=O)c2cc(C(C)(C)C)nn2Cc2ccccc2)n1 (configuration not stated),x,x,11µM*,u,13µM*
c1ccc2oc(-c3csc(N4CCOCC4)n3)cc2c1,7.9µM*,u,-10%,-59%,-19%
COc1ccc(CCNC(=O)c2ccc(-c3ccc([N+](=O)[O-])cc3Cl)o2)cc1OC,u,u,-24%,13µM*,-9%
Fc1ccc(-n2nnnc2-c2cnc(-c3cccs3)nc2C(F)(F)F)cc1,u,u,x,16µM*,x
Cc1nn(-c2ccccc2Cl)c(Cl)c1/C=N/Nc1cccc(C(=O)O)c1,u,u,-3%,7.1µM*,-19%
Cc1sc2ncnc(-n3nnc4ccccc43)c2c1C,x,x,x,-8%,x
CC(=O)n1cc(N(C(=O)CCl)c2ccc([N+](=O)[O-])cc2)c2ccccc21,u,u,-28%,10µM*,-21%

# Screening results deposited in PubChem by National Center for Advancing Translational Sciences (NCATS).
